This passage reports Potency, outcome and activity change, negative = cytotoxicity results from PubChem BioAssay (NCATS).

Assay [1] can be described thus: P-glycoprotein substrates identified in KB-8-5-11 adenocarcinoma cell line, qHTS therapeutic library screen (AID 1346987). For activity change, negative = cytotoxicity: % is set by controls: 0 for no effect and ±100 for the full control effect. Note: nearly all actives have a fitted effect of over 65% in size. Note: potency is the fitted concentration of half-maximal effect. The settings on record: KB-8-5-11 (P-gp overexpressing) viability, CellTiter-Glo, 72 h; series mostly up to 44.5 µM. An outline of the steps: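 Luminescence from CellTiter-Glo, read 5 min after addition, quantified survival of KB-8-5-11 (P-gp-overexpressing) cells exposed to compounds for 72 h. AC50 was derived from concentration-response curves.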
For orientation: In qHTS, concentration-response curves come from the screen itself.

The target in assay [2] is Atrial natriuretic peptide receptor 1 (Homo sapiens) (UniProt P16066). The assay is described as follows: Natriuretic polypeptide receptor (hNpr1) antagonism - Pilot screen (AID 1347049; calls by dose curve;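 note: agonist-evoked cGMP luminescence read 20 min after hNppA addition; % is set by controls: 0 for no effect and ±100 for the full control effect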). Particulars: hNpr1 cells, antagonist mode cGMP read-out; series mostly up to 57.5 µM. A digest of the protocol:
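cGMP-sensor HEK293/hNpr1 cells, 1500/well, plated overnight at 37C. 2% GloSensor reagent, 2 h RT. Compound (23 nL pin transfer) 30 min RT, baseline luminescence pre-read. 0.1 nM hNppA, 20 min RT, post-read.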

Assay [3] concerns the target Atrial natriuretic peptide receptor 2 (Homo sapiens) (UniProt P20594). The assay is described as follows: Natriuretic polypeptide receptor (hNpr2) antagonism - Pilot subtype selectivity assay (AID 1347050; calls by dose curve; note: potency is the fitted concentration of half-maximal effect). Particulars: NPR2-expressing cells, cGMP antagonist-mode read-out; series mostly up to 38.3 µM. An outline of the steps: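 Luminescence from a genetically encoded cGMP luciferase biosensor in hNpr2-expressing HEK293 cells is read before and 20 min after adding 1 nM hNppC. Test compounds, in interplate 1:5 titrations, are added 30-50 min ahead of the agonist.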

Assay [4] has as its target T1, Tyrosine-protein phosphatase non-receptor type substrate 1 (Homo sapiens) + Leukocyte surface antigen CD47 (Homo sapiens) (UniProt P78324+Q08722). Briefly: CD47-SIRPalpha protein protein interaction - LANCE assay qHTS validation (AID 1347057; active = well fitted curve in the direction sought with a large enough effect in the signal ratio, with a control signal flat, not every such curve was filed as active; the % refers to the signal ratio; note: 0% is about no effect). Particulars: Recombinant CD47-His / biotin-SIRPalpha, TR-FRET ratio; series mostly up to 38.3 µM. A digest of the protocol: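 Inhibition of soluble CD47/SIRPalpha ectodomain association by titrated compounds, measured as 665/615 nm time-resolved FRET ratio after sequential 30 min room-temperature incubations.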
For orientation: Time-resolved FRET reads energy transfer from a long-lived donor to a nearby acceptor.

Assay [5] addresses T1, Tyrosine-protein phosphatase non-receptor type substrate 1 (Homo sapiens) + Leukocyte surface antigen CD47 (Homo sapiens). Briefly: CD47-SIRPalpha protein protein interaction - HTRF assay qHTS validation (AID 1347058; active = well fitted curve in the direction sought with a large enough effect in the signal ratio, not every such curve was filed as active; the % refers to the signal ratio; note: 0% is about no effect). Particulars: TR-FRET HTRF CD47-His / biotin-SIRPalpha binding, ratio 665/615; series mostly up to 38.3 µM. An outline of the steps:
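Soluble extracellular domains (6His-CD47, Avi-tag-biotinylated SIRPalpha) in PBS pH 7.4 with 0.05% IGEPAL CA-630. Compounds were preincubated 30 min at RT with CD47 and anti-His-Eu, then SIRPalpha and SAV-XL665 were added. TR-FRET 665/615 ratio.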

Assay [6] shares this target. Briefly: CD47-SIRPalpha protein protein interaction - Alpha assay qHTS validation (AID 1347059).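 Note: bead proximity luminescence from CD47 binding SIRPalpha after compound preincubation with SIRPalpha; % is set by controls: 0 for no effect and ±100 for the full control effect.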 The settings on record: AlphaScreen CD47-His/biotin-SIRPalpha binding, LOPAC; series mostly up to 38.3 µM. An outline of the steps:
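SIRPalpha-biotin 25 nM + cpd, 30 min RT, dark; add CD47-His 12.5 nM, 30 min; add Ni-NTA/SAV beads 10 ug/mL, 30 min; AlphaScreen. Buffer PBS pH 7.4 + 0.05% IGEPAL CA-630. Non-biotinylated SIRPalpha as control inhibitor.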

The target in assay [7] is Parathyroid hormone/parathyroid hormone-related peptide receptor (Homo sapiens) (UniProt Q03431). Briefly: qHTS for PTHR1 Agonists: Optimization Screen against the NCGC LOPAC library (AID 1347079).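 Note: GloSensor cAMP luminescence in HEK-293 GP2 cells expressing human PTHR1 with IBMX; 0% is about no effect.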 Particulars: HEK293 GP2 PTHR1 GloSensor cAMP luminescence, 1 h; series mostly up to 57.1 µM. A digest of the protocol:
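HEK-293 GP2 cells, PTHR1 + GloSensor cAMP; 3000 cells/well, o/n. Luciferin + IBMX 0.5mM each (stock), 1 hr 37C. Cpd titration, 1 hr 37C. Lum after 15 min RT. Ctrl M-PTH(1-15) top 10uM.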

Assay [8] is described as follows: qHTS of pediatric cancer cell lines to identify multiple opportunities for drug repurposing: Primary screen for SJ-GBM2 cells (AID 1347091). Note: potency is the fitted concentration of half-maximal effect. Particulars: SJ-GBM2 viability, CellTiter-Glo luminescence, 48 h. A digest of the protocol: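 Viability measured as metabolically active cells via CellTiter-Glo luminescence following 48 hours of compound exposure, 11-point dilutions in confirmatory testing. 500-1,000 cells/well plated 5 hours before dosing; controls were DMSO and 2.3 µM bortezomib.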

The nature of assay [9]: qHTS of pediatric cancer cell lines to identify multiple opportunities for drug repurposing: Primary screen for Saos-2 cells (AID 1347097). Note: potency is the fitted concentration of half-maximal effect; nearly all actives have a fitted effect of over 40% in size. Particulars: Saos-2 viability, CellTiter-Glo ATP luminescence, 48 h. An outline of the steps: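 Primary screen of approved and investigational compounds on cells in growth media at 37 degrees C, 5% CO2. MIPE set at 11-point and NPC set at 8-point dilutions; viability scored by ATP-based luminescence at 48 hours.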

Assay [10] in a line: qHTS of pediatric cancer cell lines to identify multiple opportunities for drug repurposing: Primary screen for SK-N-SH cells (AID 1347098). Note: potency is the fitted concentration of half-maximal effect; nearly all actives have a fitted effect of over 65% in size. Particulars: SK-N-SH viability, CellTiter-Glo luminescence, 48 h. An outline of the steps: (§1)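 Cells (500-1,000/well) rested 5 h, then received compounds for 48 h; metabolically active cells were measured by CellTiter-Glo luminescence. Final concentrations spanned up to 46 µM (MIPE, 11-point) or 0.59 nM-46 µM (NPC, 8-point) in primary screens, 11-point in follow-ups.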

Assay [11] in a line: qHTS of pediatric cancer cell lines to identify multiple opportunities for drug repurposing: Primary screen for BT-12 cells (AID 1347101). Note: potency is the fitted concentration of half-maximal effect; nearly all actives have a fitted effect of over 25% in size. The settings on record: BT-12 viability, CellTiter-Glo luminescence, 48 h. A digest of the protocol: as §1
The nature of assay [12]: qHTS of pediatric cancer cell lines to identify multiple opportunities for drug repurposing: Primary screen for Rh18 cells (AID 1347102). Note: potency is the fitted concentration of half-maximal effect; nearly all actives have a fitted effect of over 65% in size. Particulars: Rh18 rhabdomyosarcoma viability, CellTiter-Glo luminescence, 48 h. A digest of the protocol:
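Viability after 48 h compound treatment at 37C, 500-1,000 cells/well, read as ATP luminescence with CellTiter-Glo. Primary screens used 11-point (MIPE, 0.78 nM-46 µM) or 8-point (NPC, 0.59 nM-46 µM) final concentrations; follow-up screens used 11-point dilutions.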

Assay [13] can be described thus: qHTS of pediatric cancer cell lines to identify multiple opportunities for drug repurposing: Primary screen for OHS-50 cells (AID 1347103). Note: potency is the fitted concentration of half-maximal effect; nearly all actives have a fitted effect of over 40% in size. The settings on record: OHS-50 osteosarcoma viability, CellTiter-Glo luminescence, 48 h. An outline of the steps: as §1
The next assay deals with Furin (Homo sapiens) (UniProt P09958). Briefly: Furin counterscreen qHTS for Zika virus inhibitors (AID 1347149). Note: nearly all actives have a fitted effect of over 70% in size. Note: potency is the fitted concentration of half-maximal effect. The settings on record: furin enzymatic counterscreen, fluorogenic substrate; series mostly up to 114 µM. A digest of the protocol:
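Counterscreen measures cleavage of 2 microM BOC-RVRR-AMC, below its ~15 microM Km, by 5 nM full-length human furin at pH 7.0 after a 15-min compound preincubation. Inhibition derives from the 15-min fluorescence increase at 37C.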
In general terms: Counterscreens check selectivity or assay interference.

Assay [14] relates to Zika virus NS2B-NS3 protease (linked construct). Briefly: Confirmatory screen NINDS AMC qHTS for Zika virus inhibitors (AID 1347152). Note: nearly all actives have a fitted effect of over 70% in size. Note: potency is the fitted concentration of half-maximal effect. The settings on record: Purified linked NS2B-NS3, AMC substrate fluorescence; series mostly up to 36.9 µM. An outline of the steps:
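Enzyme (1 nM, linked construct) was preincubated with compound for 15 minutes at room temperature in 10 mM Tris-HCl pH 8.0 with 0.01% Tween 20. Bz-Nle-Lys-Arg-Arg-AMC was then added to 10 microM, and AMC fluorescence was recorded immediately and after 15 minutes.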

The test system of assay [15] is Zika virus NS2B-NS3 protease (unlinked complex). The assay is described as follows: Confirmatory screen GU AMC qHTS for Zika virus inhibitors (AID 1347153).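 Note: enzyme at 25 nM with substrate at 10 µM below its Km of 18.3 µM; potency is the fitted concentration of half-maximal effect; nearly all actives have a fitted effect of over 70% in size.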 The settings on record: Recombinant NS2B-NS3 protease, AMC substrate fluorescence. A digest of the protocol:
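Fluorescence change (ex 340/em 450 nm) over 15 min, ~20% substrate conversion, normalized to no-inhibitor and no-enzyme controls, then Hill-fitted. Unlinked protease at 25 nM; AMC peptide 10 µM.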

Assay [16] deals with Zika virus NS2B-NS3 protease (unlinked). The assay is described as follows: Optimization of GU AMC qHTS for Zika virus inhibitors: Unlinked NS2B-NS3 protease assay (AID 1347151).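 Note: 0% = no-inhibitor control and -100% = no-enzyme control; nearly all actives have a fitted effect of over 80% in size.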 Particulars: recombinant ZIKV NS2B-NS3 protease, fluorogenic AMC substrate; series mostly up to 52.5 µM. A digest of the protocol:
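Unlinked protease (25 nM final); buffer 10 mM Tris-HCl pH 8.0 + 0.01% Tween 20; AMC substrate; 15 min RT, dark; Δfluorescence normalized to no-inhibitor/no-enzyme controls; 4-parameter Hill fit.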

Unmarked numbers belong to inactive results. Results filed as inconclusive are left out. The source made the active and inactive calls. Unless noted, calls come from the whole dose curve; as a rule, active = well fitted curve in the direction sought with a large enough effect; inconclusive = small, poorly fitted or top-dose-only effect, or another doubt; inactive = no such curve, though single readings can be large; an effect the other way counts as inactive or inconclusive.

T1 sequence (P78324 whole entry, looked up, the tested form may be a part): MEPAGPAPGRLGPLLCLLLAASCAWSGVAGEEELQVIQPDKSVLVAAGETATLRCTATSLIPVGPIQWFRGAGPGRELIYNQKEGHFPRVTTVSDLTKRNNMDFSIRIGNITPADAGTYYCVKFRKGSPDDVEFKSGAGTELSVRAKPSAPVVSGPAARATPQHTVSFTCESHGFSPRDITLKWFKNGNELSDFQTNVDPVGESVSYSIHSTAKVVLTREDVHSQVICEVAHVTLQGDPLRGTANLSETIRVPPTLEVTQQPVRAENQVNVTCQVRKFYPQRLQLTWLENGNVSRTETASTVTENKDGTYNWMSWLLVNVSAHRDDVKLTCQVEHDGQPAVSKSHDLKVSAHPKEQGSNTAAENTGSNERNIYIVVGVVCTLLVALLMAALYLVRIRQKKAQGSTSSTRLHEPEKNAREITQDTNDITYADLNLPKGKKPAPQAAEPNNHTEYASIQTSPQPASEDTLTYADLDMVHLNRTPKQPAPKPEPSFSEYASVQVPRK
T1 sequence (Q08722 whole entry, looked up, the tested form may be a part): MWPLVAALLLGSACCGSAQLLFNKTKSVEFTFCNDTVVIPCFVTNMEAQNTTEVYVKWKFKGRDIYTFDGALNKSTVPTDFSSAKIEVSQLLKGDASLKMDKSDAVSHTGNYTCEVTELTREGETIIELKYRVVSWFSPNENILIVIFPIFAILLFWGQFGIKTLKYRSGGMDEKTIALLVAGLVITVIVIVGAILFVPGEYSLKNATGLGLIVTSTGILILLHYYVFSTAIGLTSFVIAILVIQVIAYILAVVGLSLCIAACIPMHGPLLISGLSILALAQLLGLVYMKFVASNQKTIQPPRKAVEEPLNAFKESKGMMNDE
Sequence of Furin (Homo sapiens) (P09958 whole entry, looked up): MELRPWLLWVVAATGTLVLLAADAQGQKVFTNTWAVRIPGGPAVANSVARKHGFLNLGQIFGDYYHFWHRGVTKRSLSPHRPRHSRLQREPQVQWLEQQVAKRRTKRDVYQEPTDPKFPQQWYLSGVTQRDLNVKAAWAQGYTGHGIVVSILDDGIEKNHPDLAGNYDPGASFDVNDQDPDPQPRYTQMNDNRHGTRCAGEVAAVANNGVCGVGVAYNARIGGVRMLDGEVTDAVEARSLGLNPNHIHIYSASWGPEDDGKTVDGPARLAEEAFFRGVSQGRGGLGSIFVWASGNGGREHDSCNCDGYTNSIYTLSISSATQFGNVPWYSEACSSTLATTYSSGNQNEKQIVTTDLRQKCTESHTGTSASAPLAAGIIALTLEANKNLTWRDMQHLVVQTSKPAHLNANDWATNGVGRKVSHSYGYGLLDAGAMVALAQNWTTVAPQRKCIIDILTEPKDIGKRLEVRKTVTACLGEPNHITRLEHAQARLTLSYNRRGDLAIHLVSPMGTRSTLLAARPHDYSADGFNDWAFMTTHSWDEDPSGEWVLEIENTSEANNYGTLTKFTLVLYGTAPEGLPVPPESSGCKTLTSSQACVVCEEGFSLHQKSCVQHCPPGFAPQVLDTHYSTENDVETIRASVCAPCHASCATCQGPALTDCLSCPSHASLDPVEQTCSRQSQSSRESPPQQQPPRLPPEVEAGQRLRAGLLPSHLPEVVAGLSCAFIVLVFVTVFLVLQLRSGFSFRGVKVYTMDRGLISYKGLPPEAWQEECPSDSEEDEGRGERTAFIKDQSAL
Sequence of Atrial natriuretic peptide receptor 2 (Homo sapiens) (P20594 whole entry, looked up): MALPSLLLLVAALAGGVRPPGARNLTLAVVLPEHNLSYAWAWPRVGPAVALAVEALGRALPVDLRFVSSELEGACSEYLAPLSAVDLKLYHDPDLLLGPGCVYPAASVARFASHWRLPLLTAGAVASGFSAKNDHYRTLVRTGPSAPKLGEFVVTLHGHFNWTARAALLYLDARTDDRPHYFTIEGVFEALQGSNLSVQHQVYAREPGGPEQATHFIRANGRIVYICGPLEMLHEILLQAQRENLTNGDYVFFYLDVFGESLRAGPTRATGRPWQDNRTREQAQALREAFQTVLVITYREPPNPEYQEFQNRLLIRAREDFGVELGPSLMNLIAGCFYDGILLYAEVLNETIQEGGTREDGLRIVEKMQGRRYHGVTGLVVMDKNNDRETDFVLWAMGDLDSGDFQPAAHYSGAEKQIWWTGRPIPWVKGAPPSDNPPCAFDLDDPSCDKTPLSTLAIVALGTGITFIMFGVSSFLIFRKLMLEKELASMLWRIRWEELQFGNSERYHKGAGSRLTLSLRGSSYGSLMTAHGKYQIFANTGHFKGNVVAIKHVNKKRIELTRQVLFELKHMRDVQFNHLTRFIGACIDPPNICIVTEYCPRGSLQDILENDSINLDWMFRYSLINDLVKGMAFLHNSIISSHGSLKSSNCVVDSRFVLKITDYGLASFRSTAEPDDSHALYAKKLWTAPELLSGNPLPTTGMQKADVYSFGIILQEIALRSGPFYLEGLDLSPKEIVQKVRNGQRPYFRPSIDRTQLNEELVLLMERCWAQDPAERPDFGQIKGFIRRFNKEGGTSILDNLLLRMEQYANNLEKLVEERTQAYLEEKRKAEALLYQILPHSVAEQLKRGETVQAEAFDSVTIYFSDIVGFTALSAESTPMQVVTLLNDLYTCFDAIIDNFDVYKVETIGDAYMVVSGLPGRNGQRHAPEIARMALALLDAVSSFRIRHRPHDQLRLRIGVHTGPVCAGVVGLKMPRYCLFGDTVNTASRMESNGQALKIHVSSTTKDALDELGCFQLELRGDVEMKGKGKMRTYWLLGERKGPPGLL
Sequence of Parathyroid hormone/parathyroid hormone-related peptide receptor (Homo sapiens) (Q03431 whole entry, looked up): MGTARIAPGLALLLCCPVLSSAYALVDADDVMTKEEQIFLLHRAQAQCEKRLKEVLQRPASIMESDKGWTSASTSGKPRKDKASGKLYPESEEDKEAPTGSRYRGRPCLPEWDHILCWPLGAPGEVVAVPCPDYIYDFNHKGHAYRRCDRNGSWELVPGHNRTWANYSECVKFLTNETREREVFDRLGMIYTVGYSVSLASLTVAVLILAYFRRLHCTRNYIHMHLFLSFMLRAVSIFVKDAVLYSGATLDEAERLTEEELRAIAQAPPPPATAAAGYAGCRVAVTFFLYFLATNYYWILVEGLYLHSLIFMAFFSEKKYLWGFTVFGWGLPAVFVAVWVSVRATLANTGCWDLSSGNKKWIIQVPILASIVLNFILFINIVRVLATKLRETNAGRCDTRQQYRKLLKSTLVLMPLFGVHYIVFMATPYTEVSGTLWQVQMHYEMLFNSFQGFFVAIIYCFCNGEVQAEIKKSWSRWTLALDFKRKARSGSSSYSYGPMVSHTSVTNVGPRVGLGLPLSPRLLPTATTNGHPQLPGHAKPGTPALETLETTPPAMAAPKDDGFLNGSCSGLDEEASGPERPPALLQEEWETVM
Sequence of Atrial natriuretic peptide receptor 1 (Homo sapiens) (P16066 whole entry, looked up): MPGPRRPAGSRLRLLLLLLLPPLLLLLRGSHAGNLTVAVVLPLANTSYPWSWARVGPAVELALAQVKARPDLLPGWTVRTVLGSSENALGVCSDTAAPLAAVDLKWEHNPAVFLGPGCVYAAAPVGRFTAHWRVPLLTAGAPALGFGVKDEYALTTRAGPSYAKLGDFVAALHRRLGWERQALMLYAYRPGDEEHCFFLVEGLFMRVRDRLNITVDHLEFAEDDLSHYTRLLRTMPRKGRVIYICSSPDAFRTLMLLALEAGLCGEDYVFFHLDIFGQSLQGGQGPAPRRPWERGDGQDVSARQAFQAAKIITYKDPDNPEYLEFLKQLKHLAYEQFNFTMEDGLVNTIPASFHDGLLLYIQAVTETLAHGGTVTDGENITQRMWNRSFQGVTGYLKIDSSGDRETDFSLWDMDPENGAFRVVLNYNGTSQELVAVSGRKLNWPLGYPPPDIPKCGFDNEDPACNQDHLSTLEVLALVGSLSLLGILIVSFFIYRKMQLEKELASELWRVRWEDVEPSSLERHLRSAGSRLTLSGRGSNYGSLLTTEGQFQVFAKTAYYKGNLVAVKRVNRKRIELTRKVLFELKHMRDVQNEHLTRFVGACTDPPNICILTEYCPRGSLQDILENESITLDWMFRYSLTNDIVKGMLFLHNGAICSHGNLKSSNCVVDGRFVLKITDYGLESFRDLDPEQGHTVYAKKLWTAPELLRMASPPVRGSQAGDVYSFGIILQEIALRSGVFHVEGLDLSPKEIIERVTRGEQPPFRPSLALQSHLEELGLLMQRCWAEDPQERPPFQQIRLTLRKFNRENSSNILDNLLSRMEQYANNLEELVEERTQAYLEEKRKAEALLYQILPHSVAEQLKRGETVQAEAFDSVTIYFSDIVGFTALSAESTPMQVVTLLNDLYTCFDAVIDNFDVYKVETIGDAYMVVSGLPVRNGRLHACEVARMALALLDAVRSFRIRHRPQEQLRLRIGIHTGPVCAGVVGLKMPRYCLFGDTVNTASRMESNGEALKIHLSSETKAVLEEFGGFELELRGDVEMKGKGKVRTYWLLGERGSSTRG

For `C/C=C(/CC[C@@H](C)[C@H]1CC[C@H]2C3=CC[C@H]4[C@H](C)[C@@H](O)CC[C@]4(C)[C@H]3CC[C@]12C)C(C)C`, the Potency result in assay [1] was “inactive”.

As to `CN[C@H]1CC[C@@H](c2ccc(Cl)c(Cl)c2)c2ccccc21`, the result in [2], in assay [4], in [5], in assay [6] and in assay [7] was inactive. Moreover, the Potency in assay [3] was 14.7 µM (active); in [8], 23.7 µM (active); in assay [9], 23.7 µM (active); in assay [10] it was 10.9 µM (active); in [11] it was 21.9 µM (active); in assay [12] it was 23.7 µM (active). In [13], the Potency is 15.5 µM (active).

Take `C/C(=C/CO)CCC1C(C)CCC2C(C)(C)CCCC12C` (stereo not drawn): in assay [1], the Potency entry is “inactive”.

Turning to `C/C(=C\CO[C@@H]1O[C@H](CO[C@H]2OC[C@](O)(CO)[C@H]2O)[C@@H](O)[C@H](O)[C@H]1O)C(C)(C)O`, the Potency entry in [1] was “inactive”.

As for `COc1ccc2c(c1O[C@H]1CCNC1)CCC2`, the Potency result in [1] was “inactive”.

As for `Cc1noc(-c2ccc(-c3ccc(CC(=O)O)cc3)cc2)c1NC(=O)O[C@H](C)c1ccccc1Cl`, in assay [1], the Potency entry is “inactive”. Also, the Potency with Furin (Homo sapiens) was 69.8 µM (active); in assay [14], 44.1 µM (active); in assay [15], 31.2 µM (active).

As for `CC(O)(C(=O)O)C1CCC2(C)C1CCC1(C)C2CCC2C3(C)CCC(O)C(C)(COC4OC(CO)C(O)C(O)C4O)C3CCC21C` (stereo not drawn), the Potency entry (with Furin (Homo sapiens); in [14]) was “inactive” in each case.

With `CCCCCc1ccc(/C=C/C(=O)Nc2cc(Cl)ccc2C(=O)O)cc1`, the Potency result in assay [1] is “inactive”. Moreover, the Potency in the assay with Furin (Homo sapiens) is 39.3 µM (active); in [14], 8.79 µM (active); in assay [15], 9.87 µM (active).

On to `CC(C)C[C@H](C(=O)O)c1cc(-c2ccc(C(F)(F)F)cc2)cc(-c2ccc(C(F)(F)F)cc2)c1`, for which the Potency with Furin (Homo sapiens) was 17.5 µM (active); in assay [14], 9.87 µM (active); in [15], 15.6 µM (active).

Take `Clc1ncoc1-c1c[nH]c2ccccc12`: in assay [1], the Potency entry was “inactive”.

As for `O=C1Nc2ccccc2-c2nc3ccccc3c(=O)n2-c2c(O)cccc21`, the Potency entry in [1] is “inactive”.

For the compound `O=C(O)c1ccc(S(=O)(=O)N(Cc2ccc(OC(F)(F)F)cc2)c2ncc(C(F)(F)F)cc2Cl)cc1`, the Potency result in assay [1] was “inactive”. The figures for the Potency in assay [14] and in assay [15] were 49.4 µM (active) and 44.1 µM (active), respectively.

For the compound `CCCCCCCOc1cc2c(cc1/C(C)=C/c1ccc(C(=O)O)cc1)C(C)(C)CCS2(=O)=O`, the Potency is 55.5 µM (active) with Furin (Homo sapiens), 8.79 µM (active) in [14] and 8.79 µM (active) in [15].

For the compound `CCC(CC)(NC(=O)C(C)C)C(=O)N[C@@H](CCCN=C(N)N)C(=O)NC1(C(=O)NC(c2ccc(F)cc2)c2ccc(F)cc2)CCCC1`, the Potency entry (in assay [1]; with Furin (Homo sapiens)) was “inactive” throughout. Also, the outcome in assay [16] was inactive.

As to `O=C(O)c1ccc(N2C(=O)/C(=C/c3ccc(-c4ccc([N+](=O)[O-])cc4)o3)C=C2c2ccccc2)cc1`, the Potency in assay [14] was 12.4 µM (active).

As to `COc1ccccc1C(=O)Nc1cc2c(cc1N1CCCC1)n(C)c(=O)n2C`, in [1], the Potency was 18.4 µM (active).

`CCn1c(-c2nonc2N)nc2c(C#CCO)ncc(OCCCN)c21`: the Potency entry in assay [1] is “inactive”.

In the case of `COC[C@H](c1ccc(C(F)(F)F)cc1)N1CCN(C2(C)CCN(C(=O)c3c(C)ncnc3C)CC2)C[C@H]1C`, the Potency result in [1] is “inactive”.

As for `CC(=O)OC1CC(C)(C(=O)O)CC2C3=CC(=O)C4C5(C)CCC(OC6OC(C(=O)O)C(O)C(O)C6OC6OC(C(=O)O)C(O)C(O)C6O)C(C)(C)C5CCC4(C)C3(C)CCC12C` (stereo not drawn), the activity change, negative = cytotoxicity in assay [1] was 0.92% [at 9.29 µM].

Consider `O=C(Nc1ccc(-c2ccc(Cl)c(Cl)c2)cc1)C1=C(O)c2ccccc2S(=O)(=O)N1`, for which the Potency result (in assay [1]; with Furin (Homo sapiens)) was “inactive” in each case. Moreover, the Potency was 49.4 µM (active) in assay [14] and 44.1 µM (active) in [15].

As for `CC(=O)O[C@H]1C[C@@](O)(C(C)C)[C@@H]2[C@@H](OC(=O)c3ccc(O)cc3)CC(C)=CC[C@@]12C`, the Potency entry in [1] was “inactive”.

For the compound `CC(=O)OCC(=O)[C@@]1(O)[C@H](C)C[C@H]2[C@@H]3C[C@H](F)C4=CC(=O)C=C[C@]4(C)[C@H]3[C@@H](O)C[C@@]21C`, the Potency entry in [1] was “inactive”.

Regarding `COc1ccc(-c2ccccc2)cc1NS(=O)(=O)c1cc(Cl)cc(Cl)c1O`, the figures for the Potency (in the assay with Furin (Homo sapiens); in assay [14]) were 30.4 µM (active) and 7.64 µM (active), respectively.
